# Test results: PubChem BioAssay (NCATS)
# Results filed as inconclusive are left out. A call without a number means that no potency is given here. The source made the active and inactive calls. Unless noted, the call rests on the fitted dose curve; in most records, active means well fitted curve in the direction sought with a large enough effect in the repeat runs; inconclusive means weak or mixed curves; inactive means no such curve, though single readings can be large; an effect the other way counts as inactive or inconclusive.
# Legend:
# [1] = molecular target: Cytochrome P450 2D6 (Homo sapiens) (UniProt P10635); experiment: Cytochrome P450 family 2 subfamily D member 6 (CYP2D6) small molecule antagonists: luciferase biochemical (cell-free) qHTS assay (AID 1645840); conditions: P450-Glo CYP2D6 enzyme, luciferin luminescence, 1 h; series mostly up to 57.4 µM; further: nearly all actives have a fitted effect of over 55% in size; further: potency means the concentration at half of the fitted maximal effect
# In short: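 P450-Glo luminescent screen: recombinant CYP2D6 enzyme–proluciferin substrate mix preincubated with compound 10 min at room temperature, then NADPH regeneration added for 1 h at room temperature. Detection reagent added for 20 min; luciferin light read as relative luminescence units.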
# [2] = Confirmation and Secondary Assay for Modulators of Hemoglobin Beta Chain Splicing at IVS2 654 locus (AID 910; active means well fitted curve in the direction sought with a large enough effect; an effect the other way counts as inactive or inconclusive;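 further: per-well total GFP intensity by laser scanning cytometry after 2-day treatment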); conditions: HeLa EGFP-654 splicing reporter, GFP fluorescence, 48 h; series mostly up to 46.1 µM
# In short: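 HeLa cells stably carrying EGFP interrupted by mutant beta-globin IVS2-654 intron (CMV-driven) were treated with compound for 2 days at 37C; corrected splicing was scored as total peak GFP intensity per well (488 nm excitation, 500-520 nm emission).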
# [3] = Confirmation and Secondary Assay for Modulators of Hemoglobin Beta Chain Splicing at IVS2 705 locus (AID 930; active means well fitted curve in the direction sought with a large enough effect; an effect the other way counts as inactive or inconclusive;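 further: HeLa cells stably expressing the EGFP-705 splicing reporter; GFP fluorescence per well restored by corrected splicing of the IVS2-705 intron in EGFP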); conditions: HeLa EGFP-705 splicing reporter, GFP fluorescence, 48 h; series mostly up to 46.1 µM
# In short: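 First, HeLa EGFP-705 cells are seeded at 500/well in Optimem with 2% FCS and left overnight. Next, compound or DMSO is added for 2 days. Finally wells are laser-scanned and total peak GFP intensity scored.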
# [4] = qHTS Assay for Lipid Storage Modulators (AID 1519; calls by dose curve); conditions: Drosophila S3 cells, BODIPY lipid droplet/cell ratio, laser cytometry, cells loaded with oleic acid; for activity change, negative = inhibition: at 57.5 µM (top of the series)
# In short: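 Cells seeded at 5,000 per well were treated with compounds over a concentration series and loaded with oleic acid (400 uM, as added). Lipid droplet fluorescence (488 nm excitation, 500-530 nm channel) was read by laser-scanning cytometry and normalized to 20 uM Triacsin C.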
# [5] = molecular target: Cytochrome P450 2C9 (Homo sapiens) (UniProt P11712); experiment: Cytochrome P450 family 2 subfamily C member 9 (CYP2C9) small molecule antagonists: luciferase biochemical (cell-free) qHTS assay (AID 1645842); conditions: P450-Glo CYP2C9 enzyme assay, luciferin luminescence; series mostly up to 57.4 µM; further: nearly all actives have a fitted effect of over 55% in size; further: potency means the concentration at half of the fitted maximal effect
# In short: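 Luminescence, after 20 min with luciferin detection reagent, reflected CYP2C9 turnover during a 1 h NADPH-driven reaction at 37C. Enzyme-substrate mix contained 0.4% bovine serum albumin and was preincubated with compound 10 min at room temperature.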
# [6] = molecular target: Cytochrome P450 3A4 (Homo sapiens) (UniProt P08684); experiment: Cytochrome P450 family 3 subfamily A member 4 (CYP3A4) small molecule antagonists: luciferase qHTS assay (AID 1645841); conditions: P450-Glo CYP3A4 enzyme assay, luciferin luminescence; series mostly up to 57.4 µM; further: nearly all actives have a fitted effect of over 45% in size; further: potency means the concentration at half of the fitted maximal effect
# In short: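 P450-Glo CYP3A4 enzyme with proluciferin substrate was preincubated with DMSO-dissolved compounds for 10 min at room temperature. NADPH regeneration solution started a 1 h reaction. Detection reagent stopped it, and luminescence was read after 20 min.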
# [7] = measured here: cell count channel max response
# [8] = measured here: lipid channel max response
# Sequence of Cytochrome P450 3A4 (Homo sapiens) (P08684 whole entry, looked up): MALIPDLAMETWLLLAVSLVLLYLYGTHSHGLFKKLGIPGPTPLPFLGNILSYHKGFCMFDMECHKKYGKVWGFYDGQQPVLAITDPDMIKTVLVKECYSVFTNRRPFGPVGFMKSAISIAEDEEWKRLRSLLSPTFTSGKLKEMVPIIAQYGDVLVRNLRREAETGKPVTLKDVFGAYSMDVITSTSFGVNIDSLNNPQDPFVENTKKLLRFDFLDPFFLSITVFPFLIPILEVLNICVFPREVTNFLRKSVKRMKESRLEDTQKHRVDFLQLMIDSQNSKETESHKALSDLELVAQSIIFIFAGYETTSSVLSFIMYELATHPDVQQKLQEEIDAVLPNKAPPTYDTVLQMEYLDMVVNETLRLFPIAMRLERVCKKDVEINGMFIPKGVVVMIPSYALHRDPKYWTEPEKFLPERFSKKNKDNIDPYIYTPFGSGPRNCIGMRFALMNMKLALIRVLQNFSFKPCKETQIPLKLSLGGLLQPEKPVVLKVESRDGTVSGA
# Sequence of Cytochrome P450 2C9 (Homo sapiens) (P11712 whole entry, looked up): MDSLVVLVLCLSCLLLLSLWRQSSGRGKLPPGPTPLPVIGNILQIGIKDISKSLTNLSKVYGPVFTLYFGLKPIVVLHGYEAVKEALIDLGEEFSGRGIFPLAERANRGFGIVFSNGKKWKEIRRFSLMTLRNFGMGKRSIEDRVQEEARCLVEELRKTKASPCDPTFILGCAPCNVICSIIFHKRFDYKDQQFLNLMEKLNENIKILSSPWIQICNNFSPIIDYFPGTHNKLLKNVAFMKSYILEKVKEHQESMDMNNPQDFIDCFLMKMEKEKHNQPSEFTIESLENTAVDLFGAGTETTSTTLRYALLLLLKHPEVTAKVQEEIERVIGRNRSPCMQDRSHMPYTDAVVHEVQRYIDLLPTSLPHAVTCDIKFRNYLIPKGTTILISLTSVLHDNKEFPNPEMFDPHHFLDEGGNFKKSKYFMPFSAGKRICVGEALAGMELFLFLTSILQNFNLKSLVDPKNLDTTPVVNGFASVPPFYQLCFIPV
# Sequence of Cytochrome P450 2D6 (Homo sapiens) (P10635 whole entry, looked up): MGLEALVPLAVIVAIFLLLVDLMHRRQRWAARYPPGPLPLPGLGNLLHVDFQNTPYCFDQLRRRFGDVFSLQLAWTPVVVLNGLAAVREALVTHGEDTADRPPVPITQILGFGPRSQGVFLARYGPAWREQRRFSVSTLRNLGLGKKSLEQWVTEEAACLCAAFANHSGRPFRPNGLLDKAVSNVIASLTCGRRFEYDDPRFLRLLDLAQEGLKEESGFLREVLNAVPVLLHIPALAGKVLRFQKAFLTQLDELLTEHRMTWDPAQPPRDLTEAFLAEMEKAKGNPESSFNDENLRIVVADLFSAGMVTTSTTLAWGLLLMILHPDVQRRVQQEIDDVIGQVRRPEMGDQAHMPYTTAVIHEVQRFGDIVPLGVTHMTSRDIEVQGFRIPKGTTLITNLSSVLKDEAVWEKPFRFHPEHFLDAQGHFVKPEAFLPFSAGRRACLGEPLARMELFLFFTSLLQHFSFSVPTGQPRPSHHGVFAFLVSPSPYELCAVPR
smiles,measurement,setting,value
c1ccc(Cn2c(-c3ccc(OC[C@H](C4CCNCC4)n4c(-c5ccccc5)nc5ccccc54)cc3)nc3ccccc32)cc1,Potency,[1],12 µM (active)
CCC(C)C(=O)OC1CC(C)C=C2C=CC(C)C(CCC3CC(O)CC(=O)O3)C21 (stereo not drawn),Potency,[2],inactive
same,Potency,[3],inactive
same,"activity change, negative = inhibition",[4],5.56% (inactive)
same,max response,[4]; [7],0.727%
same,max response,[4]; [8],5.38%
COc1ccc(-c2nc3n(n2)C(c2ccc(OC)c(OC)c2)C(C(=O)Nc2cccnc2)=C(C)N3)cc1 (stereo not drawn),Potency,[1],inactive
CCc1ccc(CN(Cc2ccco2)C(=O)COc2ccccc2Cl)cc1,Potency,[1],7.56 µM (active)
CN1CCCC1CCO[C@@](C)(c1ccccc1)c1ccc(Cl)cc1 (stereo partly drawn),Potency,[2],inactive
same,Potency,[3],inactive
same,"activity change, negative = inhibition",[4],-9.48% (inactive)
same,max response,[4]; [7],-21.6%
same,max response,[4]; [8],-28.2%
O=C(O)c1ccc(Cc2c(-c3cccc(-c4ccccc4)c3)[nH]n(-c3nc(C(=O)O)cs3)c2=O)cc1,Potency,[1],9.52 µM (active)
O=C(O)c1cc(O)c2c(O)c3c(O[C@@H]4O[C@H](CO)[C@@H](O)[C@H](O)[C@H]4O)cccc3c(-c3c4cc(C(=O)O)cc(O)c4c(O)c4c(O[C@@H]5O[C@H](CO)[C@@H](O)[C@H](O)[C@H]5O)cccc34)c2c1,Potency,[1],15.1 µM (active)
Cc1nn(CC(=O)NCCc2ccccc2)c(=O)c2c1sc1ccccc12,Potency,[1],12 µM (active)
Cc1onc(-c2c(F)cccc2Cl)c1C(=O)Cl,Potency,[1],inactive
CCOC(=O)c1sc(NC(=O)c2c(-c3ccccc3)c(-c3ccccc3)nn(C)c2=O)nc1C,Potency,[1],inactive
COc1ccc(Br)c2c1-c1nc(NC(=O)c3cccc(C)c3)sc1C2,Potency,[1],inactive
Cn1c(=O)c2c(nc(CN3CCN(C(=O)C4CC4)CC3)n2Cc2ccccc2Cl)n(C)c1=O,Potency,[1],inactive
Cc1cccn2c(=O)c(/C=C(\C#N)c3nc4ccccc4s3)c(Oc3ccc(F)cc3)nc12,Potency,[1],inactive
COc1ccc(C(=O)NC(c2ccc(Cl)cc2)c2cc(Cl)c3cccnc3c2O)cc1 (stereo not drawn),Potency,[1],inactive
Cc1cn(C2CC(N=[N+]=[N-])C(CO)O2)c(=O)[nH]c1=O (stereo not drawn),Potency,[2],inactive
same,Potency,[3],inactive
same,"activity change, negative = inhibition",[4],9.63% (inactive)
same,max response,[4]; [7],4.71%
same,max response,[4]; [8],18.1%
Cc1onc(-c2ccccc2Cl)c1C(=O)Cl,Potency,[1],inactive
CC(=O)C1(O)Cc2c(O)c3c(c(O)c2C(OC2CC(N)C(O)C(C)O2)C1)C(=O)c1ccccc1C3=O (stereo not drawn),Potency,[1],12 µM (active)
Cc1cc(C)cc(NC(=O)Cn2c(=O)n(-c3ccc(C)c(C)c3)c(=O)c3oc4ccccc4c32)c1,Potency,[1],0.425 µM (active)
COc1ccc2cc(Br)ccc2c1,Potency,[1],inactive
Cc1[nH]n2c(=O)cc(-c3ccc(Cl)cc3)nc2c1-c1ccccc1,Potency,[1],inactive
CC(C)CCn1c(CN2CCN(C(=O)C(C)C)CC2)nc2c1c(=O)n(C)c(=O)n2C,Potency,[1],inactive
CCCCC1CCC(CCCC(C)CCC(=O)O)CC1 (stereo not drawn),Potency,[1],inactive
Cc1nc2c3ccccc3nc(NNC(=O)CCC(=O)N3CCN(c4ccccc4F)CC3)n2n1,Potency,[1],inactive
COc1ccc(NC(=O)Cn2cc(C(=O)c3cccs3)c3ccccc32)cc1,Potency,[1],2.68 µM (active)
CCc1ccc(C(=O)c2cn(CC(=O)Nc3ccc(OC)c(OC)c3)c3ccc(C)cc3c2=O)cc1,Potency,[1],inactive
CCCCC[C@H](O)CC[C@@H]1[C@H]2Cc3cccc(OCC(=O)O)c3C[C@H]2C[C@H]1O,Potency,[1],inactive
CC(=O)OC1CC[C@@]2(C)C3CC(=O)[C@]4(C)C(C(C)=O)=CCC4C3CC[C@H]2C1 (stereo partly drawn),Potency,[2],inactive
same,Potency,[3],inactive
same,"activity change, negative = inhibition",[4],-12.8% (inactive)
same,max response,[4]; [7],4.87%
same,max response,[4]; [8],-10%
C[C@]12C=CC(=O)C=C1CCC1C2C(=O)C[C@]2(C)C1CC[C@]2(O)C(=O)CO (stereo partly drawn),Potency,[2],inactive
same,Potency,[3],inactive
same,"activity change, negative = inhibition",[4],8.15% (inactive)
same,max response,[4]; [7],19.1%
same,max response,[4]; [8],31.9%
OCCOCCOCCOCCOCCN1CCN(C(c2ccc(Cl)cc2)c2ccc(Cl)cc2)CC1,Potency,[1],8.49 µM (active)
CC1CCCCC1N(Cc1ccccc1)[S+](=O)([O-])c1ccc([S+](=O)([O-])N(C)C)cc1 (stereo not drawn),Potency,[1],inactive
CC12CCC3(C)C(=CC(=O)[C@@H]4C5(C)CC[C@H](O[C@H]6O[C@H](C(=O)O)C(O)C(O)[C@H]6O[C@@H]6O[C@H](C(=O)O)C(O)C(O)C6O)C(C)(C)[C@@H]5CCC43C)[C@@H]1C[C@@](C)(C(=O)O)CC2 (stereo partly drawn),Potency,[1],inactive
NC(=O)C[C@H](N)C(=O)O,Potency,[1],inactive
same,Potency,[5],inactive
CC1(C#N)CCN(c2c(C(=O)N3CCC(C(=O)C4CC4)CC3)cnc3ccc(F)cc23)CC1,Potency,[1],10.7 µM (active)
same,Potency,[5],1.9 µM (active)
COc1ccc(CNC(=O)Cn2c(SCC(=O)Nc3ccc(C)c(C)c3)nc3ccccc32)cc1,Potency,[1],inactive
same,Potency,[5],2.39 µM (active)
C[S+](=O)([O-])Nc1ccc(-c2ccc3nc(-c4ccc(OC(F)(F)F)cc4)[nH]c3c2)cc1,Potency,[1],inactive
same,Potency,[6],inactive
CC(C)OCc1cc(CN2CCN(c3ccccc3)CC2)c(O)c2ncccc12,Potency,[1],inactive
same,Potency,[6],inactive
CCOC(=O)c1ccc(NC(=O)CSc2cc(-c3ccccc3)nc(C)n2)cc1,Potency,[1],inactive
same,Potency,[5],0.952 µM (active)
CCCOCc1cc(CN2CCN(c3cccc(Cl)c3)CC2)c(O)c2ncccc12,Potency,[1],inactive
same,Potency,[5],6.74 µM (active)
Cc1ccc(C)c(NC(=O)Cn2cc(C(=O)c3ccco3)c3ccccc32)c1,Potency,[1],0.425 µM (active)
same,Potency,[5],inactive
COc1ccc(Cn2ccnc2SCC(=O)Nc2nc3ccccc3s2)cc1,Potency,[1],9.52 µM (active)
same,Potency,[5],2.39 µM (active)
COc1cc(C(c2c(C)[nH][nH]c2=O)c2c(C)[nH][nH]c2=O)ccc1OC(=O)c1ccccc1OC,Potency,[1],inactive
same,Potency,[5],8.49 µM (active)
COc1ccc(CC(=O)Nc2c(C(=O)N3CCN(c4ccccc4F)CC3)oc3ccccc23)cc1OC,Potency,[1],inactive
same,Potency,[5],inactive
NC(=O)c1ccc(Cc2c(-c3cccc(-c4ccccc4)c3)[nH]n(-c3nc(C(=O)O)cs3)c2=O)cc1,Potency,[1],23.9 µM (active)
same,Potency,[5],26.8 µM (active)
CC1(C#N)CCN(c2c(C(=O)N3CCN(C(=O)N4CCCC4)CC3)cnc3c(F)cc(F)cc23)CC1,Potency,[1],inactive
same,Potency,[5],12 µM (active)
CN1N=C(N)c2cn([C@@H]3O[C@H](COP(=O)(O)O)[C@@H](O)[C@H]3O)c3ncnc1c23,Potency,[1],inactive
CCc1ccc(CNC(=O)C2CCCN(c3nnc(C)c4c(C)n(-c5ccccc5)nc34)C2)cc1 (stereo not drawn),Potency,[1],10.7 µM (active)
same,Potency,[6],1.9 µM (active)
same,Potency,[5],8.49 µM (active)
CCOc1ccc(C(NC(=O)c2cc(OC)c(OC)c(OC)c2)c2cc(Cl)c3cccnc3c2O)cc1 (stereo not drawn),Potency,[1],inactive
same,Potency,[5],30.1 µM (active)
Clc1cccc(-n2ncc3c(NCCCn4ccnc4)ncnc32)c1,Potency,[1],2.13 µM (active)
same,Potency,[5],0.379 µM (active)
OC[C@H]1O[C@@H]2O[C@H]3[C@H](O)[C@@H](O)[C@@H](O[C@H]4[C@H](O)[C@@H](O)[C@@H](O[C@H]5[C@H](O)[C@@H](O)[C@@H](O[C@H]6[C@H](O)[C@@H](O)[C@@H](O[C@H]7[C@H](O)[C@@H](O)[C@@H](O[C@H]1[C@H](O)[C@@H]2O)O[C@@H]7CO)O[C@@H]6CO)O[C@@H]5CO)O[C@@H]4CO)O[C@@H]3CO,Potency,[1],inactive
same,Potency,[6],inactive
same,Potency,[5],inactive
CCOc1ccc(-c2nonc2NC(=O)c2oc3c(C)c(C)ccc3c2C)cc1OCC,Potency,[1],inactive
same,Potency,[5],0.379 µM (active)
Cc1ccc(Nc2nc3nonc3nc2Nc2cccc(C(F)(F)F)c2)cc1Cl,Potency,[1],9.52 µM (active)
same,Potency,[6],inactive
same,Potency,[5],5.35 µM (active)
CC(=O)c1ccc(NC(=O)C2CCN(c3nnc(C)c4c(C)n(-c5ccccc5)nc34)CC2)cc1,Potency,[1],12 µM (active)
same,Potency,[5],7.56 µM (active)
CC1(C#N)CCN(c2c(C(=O)N3CCN(S(C)(=O)=O)CC3)cnc3cc(F)c(F)cc23)CC1,Potency,[1],inactive
Cc1ccc(Nc2nc3ccccc3c3nnc(C)n23)c(C)c1,Potency,[1],inactive
same,Potency,[5],5.35 µM (active)
CCOc1ccccc1CNC(=O)C1CCN(S(=O)(=O)c2c(C)noc2/C=C/c2ccccc2F)CC1,Potency,[1],inactive
same,Potency,[5],0.151 µM (active)
COCCOc1nc(N)c2[nH]c(=O)n(Cc3ccc(C(=O)O)cc3)c2n1,Potency,[1],inactive
same,Potency,[5],inactive
CC1(C)CC1C(=O)NC(=CCCCCSCC(N)C(=O)O)C(=O)O (stereo not drawn),Potency,[1],inactive
same,Potency,[5],inactive
CN(C)[S+](=O)([O-])c1ccc([S+](=O)([O-])N(Cc2cccs2)Cc2ccccc2Cl)cc1,Potency,[1],1.9 µM (active)
same,Potency,[5],3.79 µM (active)
CC1(C#N)CCN(c2c(C(=O)N3CCC(C(=O)C4CC4)CC3)cnc3c(F)cc(F)cc23)CC1,Potency,[1],16.9 µM (active)
same,Potency,[5],9.52 µM (active)
COc1ccc(C(=O)Nc2ccc3oc(-c4ccc(OC)cc4)nc3c2)cc1,Potency,[1],inactive
COc1cc(C(c2c(C)[nH][nH]c2=O)c2c(C)[nH][nH]c2=O)ccc1OC(=O)c1ccccc1F,Potency,[1],inactive
same,Potency,[5],10.7 µM (active)
CN[C@H](CC(C)C)C(=O)N[C@H]1C(=O)N[C@@H](CC(N)=O)C(=O)N[C@H]2C(=O)N[C@H]3C(=O)N[C@H](C(=O)N[C@H](C(=O)O)c4cc(O)cc(O)c4-c4cc3ccc4O)[C@H](O)c3ccc(c(Cl)c3)Oc3cc2cc(c3O[C@@H]2OC(CO)[C@@H](O)[C@H](O)[C@@H]2O[C@H]2C[C@](C)(N)[C@H](O)[C@H](C)O2)Oc2ccc(cc2Cl)[C@H]1O (stereo partly drawn),Potency,[1],inactive
same,Potency,[6],inactive
